Assay results as given in the supplement of paper PMC11732987, “Enantioselective OTUD7B fragment discovery through chemoproteomics screening and high-throughput optimisation” (Communications Chemistry, 2025).

Tests used:
Test in all cases: log2 ratio of Biotin-Ahx-Ub-VS probe labelling (fragment/DMSO); higher = less target engagement (more negative = stronger competition), active = hit call of the paper (q ≤ 0.05, log2 ratio ≤ -1)
Details in all cases: compound concentration: 200 uM; treatment time: 3 h
UniProt O00507 = biological target: UniProt O00507
Method in brief: (§1)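 Using Biotin-Ahx-Ub-VS at 0.5 µM final for 1 h, DUBs were labelled in HEK293T lysate (495 µg per sample) that had first been treated in triplicate with fragment at 200 µM or vehicle for 3 h. NeutrAvidin enrichment, LysC and trypsin digestion and diaPASEF LC-MS/MS followed. Spectronaut label-free quantities were global-median-normalised. Values are average log2 fragment/vehicle ratios by unpaired t-test, using proteins with ≥2 unique peptides.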

UniProt P51784 = biological target: UniProt P51784
Method in brief: as §1

UniProt Q5T2D3 = biological target: T1, UniProt Q5T2D3
T1 sequence (whole entry): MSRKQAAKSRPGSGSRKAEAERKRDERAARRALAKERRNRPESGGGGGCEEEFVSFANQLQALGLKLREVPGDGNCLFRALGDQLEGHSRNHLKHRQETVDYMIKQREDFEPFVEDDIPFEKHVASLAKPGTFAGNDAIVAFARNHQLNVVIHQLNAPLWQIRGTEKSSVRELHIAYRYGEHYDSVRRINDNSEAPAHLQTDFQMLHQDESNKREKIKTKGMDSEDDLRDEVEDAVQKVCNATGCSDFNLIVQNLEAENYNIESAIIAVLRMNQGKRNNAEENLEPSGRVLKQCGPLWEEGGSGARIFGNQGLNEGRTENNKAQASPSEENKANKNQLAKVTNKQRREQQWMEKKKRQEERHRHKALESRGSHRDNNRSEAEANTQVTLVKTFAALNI
Method in brief: as §1

UniProt Q8TE49 = biological target: T2, UniProt Q8TE49
T2 sequence (whole entry): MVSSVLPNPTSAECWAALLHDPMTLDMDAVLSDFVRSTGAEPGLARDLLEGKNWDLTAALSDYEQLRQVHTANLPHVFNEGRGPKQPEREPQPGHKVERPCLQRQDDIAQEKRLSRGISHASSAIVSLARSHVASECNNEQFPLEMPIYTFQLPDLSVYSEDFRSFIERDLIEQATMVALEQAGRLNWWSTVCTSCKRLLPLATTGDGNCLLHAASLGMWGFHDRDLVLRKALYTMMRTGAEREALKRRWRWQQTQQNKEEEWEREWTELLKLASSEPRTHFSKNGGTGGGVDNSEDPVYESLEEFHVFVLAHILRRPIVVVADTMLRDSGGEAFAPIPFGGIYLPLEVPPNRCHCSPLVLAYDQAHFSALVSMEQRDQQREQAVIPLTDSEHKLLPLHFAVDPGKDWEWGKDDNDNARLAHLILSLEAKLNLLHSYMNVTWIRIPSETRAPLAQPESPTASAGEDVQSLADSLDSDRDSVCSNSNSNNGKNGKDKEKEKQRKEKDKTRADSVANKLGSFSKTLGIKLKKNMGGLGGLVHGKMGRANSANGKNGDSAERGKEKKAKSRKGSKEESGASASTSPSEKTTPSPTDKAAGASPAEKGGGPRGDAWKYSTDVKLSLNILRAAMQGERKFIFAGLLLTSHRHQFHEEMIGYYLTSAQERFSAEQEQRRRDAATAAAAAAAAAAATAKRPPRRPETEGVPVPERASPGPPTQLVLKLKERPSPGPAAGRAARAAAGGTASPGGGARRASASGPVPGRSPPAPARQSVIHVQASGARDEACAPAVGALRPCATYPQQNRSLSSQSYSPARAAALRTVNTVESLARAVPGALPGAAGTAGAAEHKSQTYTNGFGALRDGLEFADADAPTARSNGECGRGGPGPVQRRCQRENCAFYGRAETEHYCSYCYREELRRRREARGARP
Method in brief: as §1

UniProt Q9P2H5 = biological target: T3, UniProt Q9P2H5
T3 sequence (whole entry): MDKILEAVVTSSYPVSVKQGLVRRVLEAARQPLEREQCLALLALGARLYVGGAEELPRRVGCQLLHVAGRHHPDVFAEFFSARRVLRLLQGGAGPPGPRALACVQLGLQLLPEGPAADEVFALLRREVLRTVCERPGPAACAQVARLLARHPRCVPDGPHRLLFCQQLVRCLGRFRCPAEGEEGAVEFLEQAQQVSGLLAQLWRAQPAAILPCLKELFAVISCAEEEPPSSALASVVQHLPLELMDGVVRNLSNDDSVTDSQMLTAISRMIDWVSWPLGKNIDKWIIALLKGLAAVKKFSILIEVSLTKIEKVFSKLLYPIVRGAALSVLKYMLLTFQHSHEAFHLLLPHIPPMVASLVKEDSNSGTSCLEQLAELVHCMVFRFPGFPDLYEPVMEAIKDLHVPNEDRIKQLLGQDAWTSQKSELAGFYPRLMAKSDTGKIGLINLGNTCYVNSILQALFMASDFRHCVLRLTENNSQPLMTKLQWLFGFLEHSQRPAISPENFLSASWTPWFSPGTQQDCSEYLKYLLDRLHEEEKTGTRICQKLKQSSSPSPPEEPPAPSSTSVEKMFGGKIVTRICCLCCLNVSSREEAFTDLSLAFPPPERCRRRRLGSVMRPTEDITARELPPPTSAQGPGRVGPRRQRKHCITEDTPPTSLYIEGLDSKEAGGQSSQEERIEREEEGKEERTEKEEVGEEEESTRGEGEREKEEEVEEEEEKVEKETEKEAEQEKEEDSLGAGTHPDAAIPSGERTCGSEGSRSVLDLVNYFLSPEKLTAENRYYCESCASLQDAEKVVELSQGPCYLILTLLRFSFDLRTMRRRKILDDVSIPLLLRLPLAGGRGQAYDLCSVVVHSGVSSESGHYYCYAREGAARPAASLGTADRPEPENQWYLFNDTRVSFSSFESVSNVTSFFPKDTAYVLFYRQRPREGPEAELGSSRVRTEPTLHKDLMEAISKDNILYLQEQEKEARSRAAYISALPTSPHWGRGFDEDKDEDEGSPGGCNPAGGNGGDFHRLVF
Method in brief: as §1

UniProt Q9UGI0 = biological target: T4, UniProt Q9UGI0
T4 sequence (whole entry): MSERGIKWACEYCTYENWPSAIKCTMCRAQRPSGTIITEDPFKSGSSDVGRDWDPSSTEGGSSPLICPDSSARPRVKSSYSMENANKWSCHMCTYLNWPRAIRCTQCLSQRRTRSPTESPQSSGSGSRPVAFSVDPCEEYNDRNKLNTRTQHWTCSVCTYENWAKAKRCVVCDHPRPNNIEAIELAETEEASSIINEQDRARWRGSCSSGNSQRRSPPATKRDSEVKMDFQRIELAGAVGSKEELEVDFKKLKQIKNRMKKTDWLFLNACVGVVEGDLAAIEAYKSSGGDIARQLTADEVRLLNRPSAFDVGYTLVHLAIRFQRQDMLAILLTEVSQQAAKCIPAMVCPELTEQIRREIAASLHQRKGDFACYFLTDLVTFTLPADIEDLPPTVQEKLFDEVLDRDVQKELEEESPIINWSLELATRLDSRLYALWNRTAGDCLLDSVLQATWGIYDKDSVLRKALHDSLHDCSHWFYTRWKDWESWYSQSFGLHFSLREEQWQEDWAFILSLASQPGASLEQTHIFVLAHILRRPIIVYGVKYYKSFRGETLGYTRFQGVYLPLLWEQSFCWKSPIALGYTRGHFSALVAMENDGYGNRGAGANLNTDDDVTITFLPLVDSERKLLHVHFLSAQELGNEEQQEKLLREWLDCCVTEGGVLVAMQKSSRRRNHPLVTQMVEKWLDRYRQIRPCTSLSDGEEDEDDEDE
Method in brief: as §1

YOD1 = biological target: T5, YOD1 (UniProt Q5VVQ6)
T5 sequence (whole entry): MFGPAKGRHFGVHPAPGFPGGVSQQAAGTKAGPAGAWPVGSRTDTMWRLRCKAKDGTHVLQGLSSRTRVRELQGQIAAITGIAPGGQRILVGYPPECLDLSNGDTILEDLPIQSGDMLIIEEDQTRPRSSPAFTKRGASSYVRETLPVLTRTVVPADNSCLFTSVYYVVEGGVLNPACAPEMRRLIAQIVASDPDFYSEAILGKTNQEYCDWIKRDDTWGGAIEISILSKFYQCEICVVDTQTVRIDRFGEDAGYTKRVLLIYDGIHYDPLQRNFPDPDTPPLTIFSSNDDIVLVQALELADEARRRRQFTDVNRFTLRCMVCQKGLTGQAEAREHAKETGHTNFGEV
Method in brief: as §1

Measured: log2 ratio of Biotin-Ahx-Ub-VS probe labelling

Chain of UniProt P51784 (P51784 whole entry): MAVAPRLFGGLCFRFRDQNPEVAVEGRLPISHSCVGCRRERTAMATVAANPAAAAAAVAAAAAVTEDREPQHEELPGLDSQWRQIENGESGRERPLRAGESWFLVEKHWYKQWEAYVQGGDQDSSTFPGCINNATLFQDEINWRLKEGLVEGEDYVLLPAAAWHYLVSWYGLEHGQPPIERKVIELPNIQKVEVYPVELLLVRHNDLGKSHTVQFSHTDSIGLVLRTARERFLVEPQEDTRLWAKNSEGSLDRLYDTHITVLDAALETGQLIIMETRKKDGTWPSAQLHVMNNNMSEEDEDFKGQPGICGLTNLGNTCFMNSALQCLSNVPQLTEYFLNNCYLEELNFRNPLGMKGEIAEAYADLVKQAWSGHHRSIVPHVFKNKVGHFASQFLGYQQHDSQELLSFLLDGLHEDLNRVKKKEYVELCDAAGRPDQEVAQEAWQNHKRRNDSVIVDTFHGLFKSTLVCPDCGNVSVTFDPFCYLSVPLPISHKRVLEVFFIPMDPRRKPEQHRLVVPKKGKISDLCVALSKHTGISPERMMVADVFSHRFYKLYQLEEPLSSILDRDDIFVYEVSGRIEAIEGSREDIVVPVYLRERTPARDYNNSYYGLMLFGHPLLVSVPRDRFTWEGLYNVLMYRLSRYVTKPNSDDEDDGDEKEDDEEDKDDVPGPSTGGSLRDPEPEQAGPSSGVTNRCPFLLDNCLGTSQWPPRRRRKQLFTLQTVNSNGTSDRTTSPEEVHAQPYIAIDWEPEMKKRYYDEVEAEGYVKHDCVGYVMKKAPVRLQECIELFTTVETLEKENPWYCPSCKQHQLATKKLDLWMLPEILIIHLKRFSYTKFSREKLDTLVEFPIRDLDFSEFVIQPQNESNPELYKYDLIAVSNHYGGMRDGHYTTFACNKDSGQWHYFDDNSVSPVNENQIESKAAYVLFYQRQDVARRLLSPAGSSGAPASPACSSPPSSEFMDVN
Chain of UniProt O00507 (O00507 whole entry, the tested form may be a part): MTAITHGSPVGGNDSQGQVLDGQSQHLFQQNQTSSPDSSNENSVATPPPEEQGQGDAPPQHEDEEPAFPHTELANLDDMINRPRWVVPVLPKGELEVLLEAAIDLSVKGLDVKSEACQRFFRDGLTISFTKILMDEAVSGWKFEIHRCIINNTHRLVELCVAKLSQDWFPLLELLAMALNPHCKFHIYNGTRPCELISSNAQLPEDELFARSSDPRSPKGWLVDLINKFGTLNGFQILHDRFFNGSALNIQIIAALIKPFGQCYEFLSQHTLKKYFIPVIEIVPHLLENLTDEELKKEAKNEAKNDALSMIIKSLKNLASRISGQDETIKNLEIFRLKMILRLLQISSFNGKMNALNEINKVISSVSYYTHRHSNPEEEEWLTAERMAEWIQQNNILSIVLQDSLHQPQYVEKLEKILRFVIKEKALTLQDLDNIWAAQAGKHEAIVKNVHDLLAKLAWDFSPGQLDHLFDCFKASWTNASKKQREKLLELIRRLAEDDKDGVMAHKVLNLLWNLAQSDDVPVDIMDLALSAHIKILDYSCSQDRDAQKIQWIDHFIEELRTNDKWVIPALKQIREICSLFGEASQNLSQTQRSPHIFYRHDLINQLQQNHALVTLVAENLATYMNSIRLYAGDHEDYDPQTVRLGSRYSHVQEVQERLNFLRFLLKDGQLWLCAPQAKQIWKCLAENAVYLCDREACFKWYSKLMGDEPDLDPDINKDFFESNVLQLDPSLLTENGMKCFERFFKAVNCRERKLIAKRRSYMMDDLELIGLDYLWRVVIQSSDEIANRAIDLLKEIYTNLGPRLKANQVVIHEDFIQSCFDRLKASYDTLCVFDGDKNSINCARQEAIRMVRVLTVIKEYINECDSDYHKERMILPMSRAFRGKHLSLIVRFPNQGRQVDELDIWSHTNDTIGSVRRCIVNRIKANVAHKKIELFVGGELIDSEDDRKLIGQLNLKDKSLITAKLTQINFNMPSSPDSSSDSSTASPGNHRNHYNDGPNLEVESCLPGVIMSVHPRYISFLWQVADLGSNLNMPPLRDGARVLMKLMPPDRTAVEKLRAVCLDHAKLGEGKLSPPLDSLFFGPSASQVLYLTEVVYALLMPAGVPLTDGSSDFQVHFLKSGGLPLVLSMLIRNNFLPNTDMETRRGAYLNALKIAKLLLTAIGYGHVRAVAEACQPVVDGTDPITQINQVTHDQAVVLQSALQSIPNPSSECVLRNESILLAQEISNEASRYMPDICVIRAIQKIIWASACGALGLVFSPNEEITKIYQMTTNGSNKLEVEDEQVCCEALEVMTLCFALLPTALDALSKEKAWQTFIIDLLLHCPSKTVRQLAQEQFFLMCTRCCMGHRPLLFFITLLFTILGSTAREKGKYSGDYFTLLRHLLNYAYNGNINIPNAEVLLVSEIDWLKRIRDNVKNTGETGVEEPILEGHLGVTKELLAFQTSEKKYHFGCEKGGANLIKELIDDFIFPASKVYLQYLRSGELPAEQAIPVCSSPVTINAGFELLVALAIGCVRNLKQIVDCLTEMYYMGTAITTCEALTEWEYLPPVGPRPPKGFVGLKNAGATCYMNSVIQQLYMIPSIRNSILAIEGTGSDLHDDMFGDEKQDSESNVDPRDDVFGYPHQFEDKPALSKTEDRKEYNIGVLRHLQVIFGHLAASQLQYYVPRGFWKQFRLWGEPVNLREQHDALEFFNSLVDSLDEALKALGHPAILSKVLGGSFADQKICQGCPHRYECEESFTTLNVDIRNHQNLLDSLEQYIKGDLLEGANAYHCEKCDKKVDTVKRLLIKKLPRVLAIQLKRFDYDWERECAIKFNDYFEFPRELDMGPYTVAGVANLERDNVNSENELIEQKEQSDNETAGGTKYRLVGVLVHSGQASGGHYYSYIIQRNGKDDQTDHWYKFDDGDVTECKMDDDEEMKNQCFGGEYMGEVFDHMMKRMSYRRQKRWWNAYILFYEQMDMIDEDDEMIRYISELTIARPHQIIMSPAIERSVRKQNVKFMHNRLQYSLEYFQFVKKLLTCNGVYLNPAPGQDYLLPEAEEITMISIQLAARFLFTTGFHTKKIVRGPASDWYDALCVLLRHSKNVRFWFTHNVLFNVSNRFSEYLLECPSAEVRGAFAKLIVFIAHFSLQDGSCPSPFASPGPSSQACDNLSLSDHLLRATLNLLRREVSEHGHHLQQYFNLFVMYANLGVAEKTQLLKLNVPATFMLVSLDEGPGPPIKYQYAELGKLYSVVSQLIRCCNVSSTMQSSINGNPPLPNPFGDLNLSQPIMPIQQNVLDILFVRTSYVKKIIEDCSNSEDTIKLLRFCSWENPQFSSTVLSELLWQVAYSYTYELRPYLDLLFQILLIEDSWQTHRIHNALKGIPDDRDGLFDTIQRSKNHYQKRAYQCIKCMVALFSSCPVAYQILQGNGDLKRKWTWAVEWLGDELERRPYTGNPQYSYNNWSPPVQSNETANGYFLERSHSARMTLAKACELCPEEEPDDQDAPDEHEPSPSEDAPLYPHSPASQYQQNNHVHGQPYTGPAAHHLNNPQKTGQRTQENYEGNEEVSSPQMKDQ

NC(=O)C(Cc1ccccc1)NC(=O)CCl (stereo not drawn)
inactive: UniProt O00507 0.191 | UniProt P51784 -0.0194 | UniProt Q5T2D3 -0.105 | UniProt Q8TE49 -0.102 | UniProt Q9P2H5 -0.193 | UniProt Q9UGI0 -0.398 | YOD1 0.0228

Cc1conc1C1CN(C(=O)CCl)C1
active: UniProt Q8TE49 -1.71 | YOD1 -1.1
inactive: UniProt O00507 -0.553 | UniProt P51784 -0.677 | UniProt Q5T2D3 -0.923 | UniProt Q9P2H5 -0.584 | UniProt Q9UGI0 -0.885

O=C(CCl)Nc1ccc(Cl)c(F)c1
inactive: UniProt O00507 -0.588 | UniProt P51784 -0.219 | UniProt Q5T2D3 -0.339 | UniProt Q8TE49 -0.571 | UniProt Q9P2H5 -0.0638 | YOD1 -0.313
active: UniProt Q9UGI0 -1.27

CC(NC(=O)CCl)c1cc2n(n1)CCCC2.Cl (stereo not drawn)
inactive: UniProt O00507 0.229 | UniProt P51784 0.0045 | UniProt Q5T2D3 0.0101 | UniProt Q8TE49 -0.631 | UniProt Q9P2H5 -0.0486 | UniProt Q9UGI0 0.22 | YOD1 -0.00538

Cl.O=C(CCl)N1CCc2ncncc2C1
inactive: UniProt O00507 -0.362 | UniProt P51784 0.0954 | UniProt Q5T2D3 -0.274 | UniProt Q8TE49 -0.964 | UniProt Q9P2H5 -0.288 | YOD1 0.055
active: UniProt Q9UGI0 -1.57

CC(=O)Nc1ccc(NC(=O)CCl)cc1
active: UniProt Q9UGI0 -1.31
inactive: UniProt O00507 -0.353 | UniProt P51784 0.016 | UniProt Q5T2D3 -0.228 | UniProt Q8TE49 -0.811 | UniProt Q9P2H5 -0.0361 | YOD1 -0.229

O=C(CCl)N1c2ccccc2NC(=O)C12CCCC2
inactive: UniProt O00507 -0.37 | UniProt P51784 0.258 | UniProt Q5T2D3 -0.0754 | UniProt Q8TE49 -0.35 | UniProt Q9P2H5 0.0618 | UniProt Q9UGI0 -0.0496 | YOD1 -0.0709

O=C(CCl)NCc1ccc2c(c1)OCO2
inactive: UniProt O00507 0.0979 | UniProt P51784 0.0895 | UniProt Q5T2D3 -0.281 | UniProt Q8TE49 -0.708 | UniProt Q9P2H5 -0.288 | UniProt Q9UGI0 -0.607 | YOD1 0.157

Cc1ccc(-c2nnc(C)[nH]2)c(NC(=O)CCl)c1
inactive: UniProt O00507 -0.0161 | UniProt P51784 0.126 | UniProt Q5T2D3 -0.148 | UniProt Q8TE49 -0.185 | UniProt Q9P2H5 0.245 | UniProt Q9UGI0 -0.97 | YOD1 -0.102
